From PubChem BioAssay (NCATS)
Values without a mark were called inactive. The call rests on the fitted dose curve; in most records, active means well fitted activation curve with a large enough effect; inconclusive means small, poorly fitted or top-dose-only effect; inactive means flat fitted curve, though single readings scatter. Numbered stars: 1 amine (or outer) side, 2 acyl side, 3 side chain; on linkers, the order of the positions; unused ones are H or OH. Bridge positions count the residues as written; N and C are the ends. Square brackets hold non-standard residues; d marks the D form. Peptide text beside a SMILES is read from it. * marks the point of attachment. ξ: configuration not given here. ΔAla(E,3-NHCONH2) = NC(=O)N/C=C(/N)C(=O)O; X1 = NC1=NCCC(C(N[*:1])C(=O)[*:2])N1; ξβ3hOrn = NCCCC(N)CC(=O)*; Dap = NC[CH](N)C(=O)O

experiment: Confirmation and Secondary Assay for Modulators of Hemoglobin Beta Chain Splicing at IVS2 654 locus (AID 910); conditions: HeLa EGFP-654 splicing reporter, GFP fluorescence, 48 h; series mostly up to 46.1 µM; activation (splicing correction): at the top concentration;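 further: per-well total GFP intensity by laser scanning cytometry after 2-day treatment; % of control where 0% means no effect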
Outline: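 HeLa cells stably carrying EGFP interrupted by mutant beta-globin IVS2-654 intron (CMV-driven) were treated with compound for 2 days at 37C; corrected splicing was scored as total peak GFP intensity per well (488 nm excitation, 500-520 nm emission).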

Structure (SMILES) | activation (splicing correction)
CC1CC[C@@]2(OC1)OC1CC3C4CC[C@H]5CC(O)CC[C@@]5(C)C4CC[C@]3(C)C1C2C (stereo not given in full) | -0.675% [at 38.3 µM]
CC(=O)OCC(=O)[C@@]1(O)CCC2C3CCC4=CC(=O)CC[C@@]4(C)[C@]3(F)C(O)C[C@]21C (stereo not given in full) | 3.95%
CC(CCC(=O)O)C1CCC2C3CC(O)[C@@H]4CC(O)CC[C@]4(C)C3CC[C@@]12C (stereo not given in full) | -0.397% [at 38.3 µM]
CC1CCC(C(C)(C)O)CC2=C1CCC2C (stereo not given) | 4.48% [at 38.3 µM]
NCCC(O)C(=O)NC1C[C@@H](N)[C@H](O[C@@H]2OC(CN)C(O)C(O)C2O)C(O)[C@H]1O[C@H]1OC(CO)C(O)C(N)C1O (stereo not given in full) | 0.105%
CC(C)CC(NC(=O)CN)C(=O)NC(Cc1ccccc1)C(=O)O (stereo not drawn) (H-Gly-Leu-Phe-OH; configuration not given here) | 1.03% [at 38.3 µM]
CC(=O)OC1CCC2(C)C(=CC=C3C2CCC2(C)C3CCC2C(C)/C=C/C(C)C(C)C)C1(C)C (stereo not given) | 13%
COc1cc2c3cc1Oc1cc(ccc1O)CC1c4c(cc(OC)c(O)c4Oc4ccc(cc4)CC3N(C)CC2)CC[N+]1(C)C (stereo not given) | -0.54% [at 38.3 µM]
CCOC(=O)c1c(C)cc(O)c(C)c1O | -0.108% [at 38.3 µM]
CC1(C)OC2C(CO)OC(n3cnc4c(=O)[nH]c(N)nc43)C2O1 (stereo not given) | 2.33% [at 38.3 µM]
COc1ccc(-c2cc(=O)c3c(O)c(OC)c(OC)c(OC)c3o2)cc1 | 1.92% [at 38.3 µM]
NCCCC(N)CC(=O)NCC1NC(=O)C(CO)NC(=O)C(N)CNC(=O)C(C2CCN=C(N)N2)NC(=O)/C(=C\NC(N)=O)NC1=O (stereo not drawn) (H-[Dap]S[Dap](ξβ3hOrn)[ΔAla(E,3-NHCONH2)][X1]; lactam 1-C; configuration not given here) | 3.38%
COc1ccc(/C=C/c2cc(O)cc(O[C@H]3OC(CO)C(O)C(O)C3O)c2)cc1 (stereo not given in full) | 0.237% [at 38.3 µM]
CC(=O)OCC(=O)[C@]1(O)C(OC(C)=O)CC2C3CCC4=CC(=O)C=C[C@@]4(C)[C@]3(F)C(O)C[C@]21C (stereo not given in full) | 0.987%
COc1ccc(C2OC3C(CO)OC(n4cnc5c(=O)[nH]c(N)nc54)C3O2)cc1 (stereo not given) | -0.623% [at 38.3 µM]
C[C@@]12CCC(O)C[C@H]1CCc1ccccc12 (stereo not given in full) | -0.685% [at 38.3 µM]
CCOc1ccc(C(=O)c2ccc(OC)c(O)c2O)cc1 | 3.35%
CC(=O)NC(CC(=O)O)C(=O)NC(CCC(=O)O)C(=O)O (stereo not drawn) (Ac-Asp-Glu-OH; configuration not given here) | 1.4% [at 38.3 µM]
CC1CCC(C(C)C)[C@H](OC(=O)c2ccccc2)C1 (stereo not given in full) | -0.945% [at 38.3 µM]
CC(C(=O)O)C1CCC2C3CC=C4CC(O)CC[C@@]4(C)C3CC[C@]12C (stereo not given in full) | -0.0382% [at 38.3 µM]

Structure (SMILES) | activation (splicing correction)
CC1(C)OC2C[C@](O)(C(N)=O)C[C@H](O)[C@H]2O1 (stereo not given in full) | 3.08%
OCC1OC(n2cnc3c(NCc4ccco4)ncnc32)C(O)C1O (stereo not given) | 18.3% [at 38.3 µM]
[N-]=[N+]=NCC1OC(n2cnc3c(=O)[nH]c(N)nc32)C(O)C1O (stereo not given) | -0.919% [at 38.3 µM]
COc1ccc(-c2cc(=O)c3c(O)cc(O[C@@H]4OC(COC5OC(C)C(O)C(O)[C@@H]5O)C(O)C(O)C4O)cc3o2)cc1 (stereo not given in full) | -3.98%
CC(=O)C1CCC2C3CC=C4CC(O)CC[C@@]4(C)C3CC[C@]12C (stereo not given in full) | -4.18%
CC1CC[C@@]2(OC1)OC1CC3C4CC=C5CC(O)CC[C@@]5(C)C4CC[C@]3(C)C1C2C (stereo not given in full) | 4.77%
CC1CCC(C(C)C)[C@H](O)C1 (stereo not given in full) | 2.48%
CC(=O)OCC(=O)C1CCC2C3CC=C4CC(O)CC[C@@]4(C)C3CC[C@]12C (stereo not given in full) | -7.48%
CCC1OC(=O)C(C)[C@@H](O[C@H]2C[C@@](C)(OC)C(O)C(C)O2)C(C)[C@@H](O[C@@H]2OC(C)CC(N(C)C)C2O)[C@](C)(O)CC(C)/C(=N\OCOCCOC)[C@H](C)C(O)[C@]1(C)O (stereo not given in full) | 2.31%
C/C=C1\C2C=C(C)C[C@@]1(N)c1ccc(=O)[nH]c1C2 | 4.74%
CC(C)(O)CCC(O)[C@@](C)(O)C1CC[C@]2(O)C3=CC(=O)C4CC(O)C(O)C[C@]4(C)C3CC[C@]12C (stereo not given in full) | 0.16%
C=C(C)C1CC=C(CO)CC1 (stereo not given) | 0.079%
CC1CCC2(OC1)OC1CC3C4CC[C@@H]5CC(O)CC[C@@]5(C)C4CC(=O)[C@]3(C)C1C2C (stereo not given in full) | 3.36%
CC(=O)NC1C(O)C[C@@](O)(C(=O)O)OC1[C@@H](O)C(O)CO (stereo not given in full) | 0.0422% [at 38.3 µM]
O=C(Cc1ccccc1)NO | 8.41%
CCC(C(N)=O)c1ccccc1 (stereo not given) | 1.75%
CC1=C2C(O)C(=O)OC3CC4C(C)(C)C(=O)C=C[C@]4(C)C(CC1)[C@@]23C (stereo not given in full) | 6.17%
O=C(O)c1cc2cc(Cl)ccc2[nH]1 | -1.03% [at 38.3 µM]
CC(C)CC(N)C(=O)NC(C)C(=O)O (stereo not given) | 0.466% [at 38.3 µM]
NCC1CCCCC1CC(=O)O (stereo not given) | -0.867%
